# Test system: TYK2(JH2domain-pseudokinase)
# Conditions: concentration: 1 μM, replicates: in singlicate; n = 1
# 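Further: KINOMEscan kinase panel screen.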
row,Structure (SMILES),%Inh [%]
1,CC(C)(C)n1cnc2c(N)ncnc21 [SKF-97359],1
2,Cc1cccc(Cn2ccn3c(=O)cc(N4CCOCC4)nc23)c1 [GSK2297542],26
3,c1ccc(-c2cc(-c3c[nH]nc3-c3ccccn3)ccn2)cc1 [GW576604],26
4,O=C(Nc1cccc(-c2nn3ncccc3c2-c2ccnc(Nc3cccc(C(F)(F)F)c3)n2)c1)c1c(F)cccc1F [GSK299495],39
5,COc1cc2c(cc1OC[C@@H](O)CO)ncc1c3ccc(C#N)cc3[nH]c21,22
6,N#Cc1ccc(-c2cc(-c3c[nH]nc3-c3ccccn3)ccn2)cc1 [GW693028],28
7,Fc1ccc(-c2ncn(CCCN3CCOCC3)c2-c2ccccn2)cc1 [SB-211742],0
8,COc1ccc(Nc2nccc(N3CCC(NC(=O)Nc4cccc(C(C)=O)c4)C3)n2)cc1 (stereo not drawn) [GSK1379731],16
9,Cn1cc(-c2ccc3c(c2)CCN3C(=O)Cc2ccccc2Cl)c2c(N)ncnc21 [GSK2608885],0
10,CNc1ncnc2[nH]ncc12 [SKF-18355],27
11,Cc1cccc(-c2nc(Nc3ccc4ncsc4c3)c3ccccc3n2)n1 [GW867588],55
12,[2H]C([2H])(c1cccc(C(F)(F)F)c1C)n1ccn2c(=O)nc(N3CCOCC3)cc12 [GSK2336394],13
13,Cc1c2ccc(N(C)c3ccnc(Nc4cccc(S(N)(=O)=O)c4)n3)cc2nn1Cc1ccccc1.Cl.Cl [GW787226],0
14,O=C(c1ccc(-c2cc(-c3c[nH]nc3-c3ccccn3)ccn2)cc1)N1CCOCC1 [GW812171],21
15,CCn1cnc2c(N)ncnc21 [GW345098],0
16,Cl.Nc1ncnc2occ(-c3ccc(NC(=O)Nc4cc(C(F)(F)F)ccc4F)cc3)c12 [SB-707548],12
17,CC(=O)Nc1ccc(COc2ccc(Nc3ccnc4cc(-c5ccccn5)ccc34)cc2)cc1.Cl [GW440148],5
18,Cc1nnc(-c2ccc3occ(-c4ccc(C(C)O)cc4)c3c2)o1 (stereo not drawn),2

row,Structure (SMILES),%Inh [%]
1,Cc1nnc(-c2ccc3ncc(-c4ccc(S(C)=O)cc4)n3c2)o1 (stereo not drawn),2
2,c1ccc(-c2n[nH]cc2-c2ccnc3ccccc23)nc1 [GW271431],10
3,CCCCCc1nc2c(N)ncnc2n1CCCCC [SKF-97255],9
4,CN1c2ccc(CNc3ccc(F)cc3)cc2-c2c(cnn2C)S1(=O)=O,0
5,NCC(NC(=O)c1cc(-c2cn[nH]c2)c(-c2ccnc3[nH]ccc23)s1)c1ccccc1.O=C(O)C(F)(F)F.O=C(O)C(F)(F)F (stereo not drawn) [GSK1325775],31
6,O=C(Nc1n[nH]c2cc(-c3cccc(F)c3)ccc12)C1CC1 [SB-735464],10
7,COc1ccc(COc2cc(-n3cnc4ccccc43)sc2C(N)=O)cc1 [GSK1024304],0
8,CN(C(=O)c1ccc(-c2cc(-c3c[nH]nc3-c3ccccn3)ccn2)cc1)C1CCOCC1 [GW810083],25
9,O=c1cc(N2CCOCC2)nc2n(Cc3cccc(Cl)c3Cl)c(C3CC3)nn12 [GSK2358994],0
10,COc1cc2ncn(-c3cc(OCc4sccc4Cl)c(C(N)=O)s3)c2cc1OC [GSK448459],19
11,CCc1ccnc(/C=C/c2n[nH]c3cc(Sc4ccccc4C(=O)NC)ccc23)c1,0
12,CSc1ccc(-c2cc3ncnc(SCC(=O)O)c3s2)cc1,0
13,COc1ccc(Nc2nccc(N3CCC(NC(=O)Nc4cc(C)ccc4C)C3)n2)cc1 (stereo not drawn) [GSK1379741],23
14,Cc1c(Cn2c(C)nn3c(=O)cc(N4CCOC(C)C4)nc23)cccc1C(F)(F)F (stereo not drawn) [GSK2344444],0
15,O=C1NC(=O)C(N2CCc3ccccc32)=C1c1cccc(Cl)c1 [SB-408010],0
16,Cn1ccc2ncnc(Oc3ccc(NC(=O)Nc4ccncc4)c(Cl)c3)c21,5
17,O=C(NOCC1CC1)c1ccc(F)c(F)c1Nc1ccc(I)cc1Cl,0
18,Cc1ccc(NC(=O)c2ccnc(N3CCN(C)CC3)c2)cc1-c1ccc(C(=O)NCC2CC2)cc1 [GW775604],0

# Test system: TYRO3
# Conditions: concentration: 1 μM, replicates: in singlicate; n = 1
row,Structure (SMILES),%Inh [%]
1,CC(C)(C)n1cnc2c(N)ncnc21 [SKF-97359],0
2,Cc1cccc(Cn2ccn3c(=O)cc(N4CCOCC4)nc23)c1 [GSK2297542],8
3,c1ccc(-c2cc(-c3c[nH]nc3-c3ccccn3)ccn2)cc1 [GW576604],0
4,O=C(Nc1cccc(-c2nn3ncccc3c2-c2ccnc(Nc3cccc(C(F)(F)F)c3)n2)c1)c1c(F)cccc1F [GSK299495],87
5,COc1cc2c(cc1OC[C@@H](O)CO)ncc1c3ccc(C#N)cc3[nH]c21,0
6,N#Cc1ccc(-c2cc(-c3c[nH]nc3-c3ccccn3)ccn2)cc1 [GW693028],24
7,Fc1ccc(-c2ncn(CCCN3CCOCC3)c2-c2ccccn2)cc1 [SB-211742],8
8,COc1ccc(Nc2nccc(N3CCC(NC(=O)Nc4cccc(C(C)=O)c4)C3)n2)cc1 (stereo not drawn) [GSK1379731],6
9,Cn1cc(-c2ccc3c(c2)CCN3C(=O)Cc2ccccc2Cl)c2c(N)ncnc21 [GSK2608885],100
10,CNc1ncnc2[nH]ncc12 [SKF-18355],0
11,Cc1cccc(-c2nc(Nc3ccc4ncsc4c3)c3ccccc3n2)n1 [GW867588],0
12,[2H]C([2H])(c1cccc(C(F)(F)F)c1C)n1ccn2c(=O)nc(N3CCOCC3)cc12 [GSK2336394],0
13,Cc1c2ccc(N(C)c3ccnc(Nc4cccc(S(N)(=O)=O)c4)n3)cc2nn1Cc1ccccc1.Cl.Cl [GW787226],0
14,O=C(c1ccc(-c2cc(-c3c[nH]nc3-c3ccccn3)ccn2)cc1)N1CCOCC1 [GW812171],0
15,CCn1cnc2c(N)ncnc21 [GW345098],32
16,Cl.Nc1ncnc2occ(-c3ccc(NC(=O)Nc4cc(C(F)(F)F)ccc4F)cc3)c12 [SB-707548],0
17,CC(=O)Nc1ccc(COc2ccc(Nc3ccnc4cc(-c5ccccn5)ccc34)cc2)cc1.Cl [GW440148],0
18,Cc1nnc(-c2ccc3occ(-c4ccc(C(C)O)cc4)c3c2)o1 (stereo not drawn),6

row,Structure (SMILES),%Inh [%]
1,Cc1nnc(-c2ccc3ncc(-c4ccc(S(C)=O)cc4)n3c2)o1 (stereo not drawn),9
2,c1ccc(-c2n[nH]cc2-c2ccnc3ccccc23)nc1 [GW271431],0
3,CCCCCc1nc2c(N)ncnc2n1CCCCC [SKF-97255],0
4,CN1c2ccc(CNc3ccc(F)cc3)cc2-c2c(cnn2C)S1(=O)=O,0
5,NCC(NC(=O)c1cc(-c2cn[nH]c2)c(-c2ccnc3[nH]ccc23)s1)c1ccccc1.O=C(O)C(F)(F)F.O=C(O)C(F)(F)F (stereo not drawn) [GSK1325775],0
6,O=C(Nc1n[nH]c2cc(-c3cccc(F)c3)ccc12)C1CC1 [SB-735464],0
7,COc1ccc(COc2cc(-n3cnc4ccccc43)sc2C(N)=O)cc1 [GSK1024304],0
8,CN(C(=O)c1ccc(-c2cc(-c3c[nH]nc3-c3ccccn3)ccn2)cc1)C1CCOCC1 [GW810083],0
9,O=c1cc(N2CCOCC2)nc2n(Cc3cccc(Cl)c3Cl)c(C3CC3)nn12 [GSK2358994],35
10,COc1cc2ncn(-c3cc(OCc4sccc4Cl)c(C(N)=O)s3)c2cc1OC [GSK448459],0
11,CCc1ccnc(/C=C/c2n[nH]c3cc(Sc4ccccc4C(=O)NC)ccc23)c1,0
12,CSc1ccc(-c2cc3ncnc(SCC(=O)O)c3s2)cc1,0
13,COc1ccc(Nc2nccc(N3CCC(NC(=O)Nc4cc(C)ccc4C)C3)n2)cc1 (stereo not drawn) [GSK1379741],0
14,Cc1c(Cn2c(C)nn3c(=O)cc(N4CCOC(C)C4)nc23)cccc1C(F)(F)F (stereo not drawn) [GSK2344444],0
15,O=C1NC(=O)C(N2CCc3ccccc32)=C1c1cccc(Cl)c1 [SB-408010],0
16,Cn1ccc2ncnc(Oc3ccc(NC(=O)Nc4ccncc4)c(Cl)c3)c21,0
17,O=C(NOCC1CC1)c1ccc(F)c(F)c1Nc1ccc(I)cc1Cl,0
18,Cc1ccc(NC(=O)c2ccnc(N3CCN(C)CC3)c2)cc1-c1ccc(C(=O)NCC2CC2)cc1 [GW775604],0

# — article PMC5540273 (PLoS ONE, 2017)
